# Assay outcomes: PubChem, National Center for Advancing Translational Sciences (NCATS)
# Shown are actives, neighbours in structure and some others; about 7.1% of the full set was active somewhere.
# SW480 rerep – A quantitative high throughput screen for small molecules that induce DNA re-replication in SW480 colon adenocarcinoma cells | SW480 DNA re-replication, Hoechst DNA content imaging, 48 h | Potency, µM (highest dose often 46.1 µM), for inactives: at the top dose re-replication activation, usual class: activators | 340,000 compounds, 1.8% hits | AID 624297, 2012; further: potency means the concentration at half of the fitted maximal effect; % of control where 0% means no effect; nearly all actives have a fitted effect of over 55% in size
#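 SW480 cells exposed to compounds for 48 hr at 37 C, 5% CO2, then Hoechst-stained 40 min. Nuclear DNA content imaged by fluorescence scanning (405 nm excitation, 500-530 nm emission); re-replication scored as increased high-intensity nuclei.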
# PINK1 expr mod – A Quantitative High throughput Screen to Identify Chemical Modulators of PINK1 Expression; PINK1 immunofluorescence, high-content cytometry, 24 h; 410,000 compounds, 0.2% hits; AID 624263, 2012; Potency, µM (series often up to 76.6 µM), inactives show top-dose activation (PINK1 increase), hits mostly activators; active means well fitted activation curve with a large enough effect; inconclusive means small, poorly fitted or top-dose-only effect; cell line not stated here; further: potency means the concentration at half of the fitted maximal effect; % of control where 0% means no effect; nearly all actives have a fitted effect of over 65% in size
#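 PINK1 protein level read as immunofluorescence by microplate cytometer in a fixed, stained stable cell line after 24 h exposure to five compound concentrations, with CCCP as control.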
# ATXN2 expr inh – Primary qHTS for Inhibitors of ATXN expression; HEK-293 ATXN2-luciferase reporter, luminescence, 24 h; Potency, µM (series often up to 57 µM), for inactives: at the highest dose activity change, negative = inhibition, actives largely listed as inhibitors; 360,000 compounds, 0.72% hits; further: potency means the concentration at half of the fitted maximal effect; on the % scale 0 is the no-effect control and ±100 the full control effect; nearly all actives have a fitted effect of over 55% in size
#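 qHTS (up to 57 uM final) was run with 24 h compound exposure of reporter cells at 37 °C. Each well was multiplexed: SteadyGlo luminescence measured ATXN2-luciferase expression after a fluorogenic Gly-Phe-AFC viability readout (25 uM final).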
# ATXN viability – Viability Counterscreen for Primary qHTS for Inhibitors of ATXN expression; 400,000 compounds, 0.49% hits; AID 651635, 2014; S2 cells (HEK-293 line with an ATXN2-luciferase reporter) viability, CellTiter-Fluor protease fluorescence, 24 h; Potency, µM (doses to about 56.7 µM), most hits filed as cytotoxic; further: potency means the concentration at half of the fitted maximal effect; nearly all actives have a fitted effect of over 40% in size
# IL1B secr inh – qHTS for Inhibitors of Inflammasome Signaling: IL-1-beta AlphaLISA Primary Screen. THP-1 LPS/ATP IL-1B secretion, AlphaLISA, 16 h; active compounds read low. activity change, % at 57.5 µM. 360,000 compounds, 4.7% hits. AID 743279, 2014; in the data active means activity change below about -50%; inconclusive means mostly about -30% to -49%; further: on the % scale 0 is the no-effect control and ±100 the full control effect
#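 Secreted IL-1B measured by AlphaLISA bead assay after 16 h compound exposure of THP-1 cells; compounds (final up to 57.5 uM) added 1 h before LPS (250 ng/mL) and ATP (1.25 mM) stimulation; lower signal means less secretion.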
# MCF10A rereplic – A quantitative high throughput screen for small molecules that induce DNA re-replication in MCF 10a normal breast cells; MCF 10A DNA re-replication, Hoechst nuclear intensity, 48 h; Potency, µM (highest dose often 46.1 µM), without a hit: at the highest dose activity, positive = re-replication, most hits filed as activators; 350,000 compounds, 2.9% hits; AID 624296, 2012; further: potency means the concentration at half of the fitted maximal effect; % of control where 0% means no effect; nearly all actives have a fitted effect of over 50% in size
# An asterisk follows results filed as active; i = inactive; ? = inconclusive; nt = not tested or not shown. Unless noted, the call rests on the fitted dose curve; in most records, active means well fitted curve in the direction sought with a large enough effect; inconclusive means small, poorly fitted or top-dose-only effect, or another doubt; inactive means no such curve, though single readings can be large; an effect the other way counts as inactive or inconclusive.
SMILES,SW480 rerep,PINK1 expr mod,ATXN2 expr inh,ATXN viability,IL1B secr inh,MCF10A rereplic
COc1ccc(NC(=O)C2CC23CCN(Cc2cccc4ncccc24)CC3)cc1Cl (centres undefined),nt,0.7%,nt,i,nt,nt
CC(C)c1c(C(=O)NCC(C)(C)N2CCOCC2)cnn1-c1nccc(-c2ccccc2F)n1,nt,0.1%,nt,i,nt,nt
COCCCNC(=S)N/N=C/c1ccc(N(C)C)cc1Cl,29.1µM*,1.0%,13.5%,i,-2.1,?
Cc1cc2c(c(=O)o1)C(c1cccs1)C(C#N)=C(N)O2 (centres undefined),2.9%,-0.1%,3.9%,?,-63.1*,2.2%
CCOP(=O)(OCC)c1cccc(P(=O)(c2ccccc2)c2ccccc2)c1O,-2.2%,0.1%,18.3%,i,54.6,11.8%
Cc1cc(C(=O)N/N=C/c2c3ccccc3cc3ccccc23)n[nH]1,?,0.4%,-18.1%,?,16.8,20.6µM*
CN(C)c1ccc(/C=C/C(=O)c2cccnc2)cc1,2.6%,0.6%,2.8%,i,?,8.2%
CN(C)c1ccc(/C=N/NC(=O)c2nnn(-c3nonc3N)c2CN(C)c2ccccc2)cc1,9.2µM*,2.7%,-18.5%,i,22.1,11.6µM*
COc1ccc(-n2nc3c(N4CCC(C(=O)NCC(C)c5ccccc5)CC4)nnc(C)c3c2C)cc1 (centres undefined),?,?,?,?,-95.5*,?
COc1ccc2c(c1)[C@H]1[C@H](CO2)[C@H](c2ccccc2)[C@]2(C)C(=O)Nc3cc(OC)c(OC)cc3C(=O)N12,?,2.6%,2.9%,i,-5.2,?
CCn1c(SCC(=O)Nc2ccccc2)nc2nc3c(cc2c1=O)COC(C)(C)C3,2.5%,3.2%,-18.8%,i,-1.2,-1.5%
CC(=O)N1CCN(S(=O)(=O)c2cccc(C(=O)NNC(=O)c3ccc(Br)cc3)c2)CC1,-4.7%,1.5%,nt,?,1.2,0.7%
COC(=O)/C=C\C(=O)OC,nt,nt,6.7%,i,nt,nt
Cc1ccc(C(=O)N(Cc2ccccc2)C(C)(C)C)cc1C,-2.6%,10.7%,-14.9%,i,-6.6,23.1µM*
CC1CCc2nc3sc4c(c3c(N)c2C1)CCCC4 (centres undefined),13.8%,?,1.5%,i,nt,?
O=C(CCl)N(O)c1ccc(C=Cc2ccccc2)cc1,?,-3.6%,?,6.7µM*,-77.1*,?
COc1ccc(NC(=O)Nc2nc3c(s2)CCCC3)cc1,-1.2%,1.8%,51.4%,?,-52.4*,17.5%
COc1ccc(CCN2C(=O)N(c3ccc(C)cc3)C(=O)C2CC(=O)Nc2ccc(F)cc2)cc1 (centres undefined),nt,1.9%,5.1%,i,nt,nt
CS/C(N)=N/N=C/c1ccc2c(c1)OCO2,-6.6%,-3.1%,21.2%,i,-13.7,1.3%
Cc1ccccc1C(=O)NC(=S)Nc1ccc(Cc2ccncc2)cc1,-7.5%,4.3%,?,i,-11.4,6.3%
CCOc1ccc2nc(N3CCCC(C(=O)NCCCN4CC(C)CC(C)C4)C3)sc2c1 (centres undefined),?,-1.6%,-27.2%,?,-53.5*,15.0%
Cc1cc(/C=C2\Cc3ccccc3C2=O)c(C)n1-c1ccccc1,?,1.8%,-43.4%,nt,-61.9*,20.6µM*
O=S(=O)(c1ccc(Cl)cc1)c1cnc2ccccc2n1,?,-2.2%,20.7%,?,-99.1*,?
CSc1ncc(C(=O)Nc2cc(Cl)ccc2C)c(-c2ccccc2)n1,nt,0.5%,10.2%,i,nt,nt
Cc1ccc(C2=NC3(CCCC3)N=C2SCC(=O)Nc2ccc3c(c2)OCCO3)cc1,20.6µM*,0.0%,-19.8%,?,-94.3*,?
O=C(CSc1ncc(-c2ccccc2)n1C1CCCC1)N1CCc2ccccc21,-6.6%,?,?,?,-61.4*,-0.2%
